Here are results for five molecules from PubChem BioAssay (EPA / NIEHS).

The structures appear in SMILES notation. Several values for one entry are separate records, joined by “and”; a condition that tells them apart may be missing. Equal values may be shown once. Where a structure was tested more than once in an assay, its records may differ in their call. Activity calls are given as the source filed them. Rule for the calls: active = hit-call score of the fitted dose curve at least 0.9, where 1 is the maximum; inactive = score below 0.9.

The nature of assay [1]: ATG_CRE_CIS: Attagene CIS-FACTORIAL HepG2 Assay for human cAMP Responsive Element (CRE) binding protein 3 (AID 2282926). Conditions: HepG2 CRE cis-reporter, Attagene multiplexed mRNA; actives raise or lower the signal. The procedure, abridged:
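Induced reporter mRNA from a CRE cis element, measured in HepG2 among many multiplexed units at 24 h. Detection used RT-PCR plus capillary electrophoresis of fluorescent fragments; DMSO served as negative control.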

The target of assay [2] is CCAAT/enhancer-binding protein beta (Homo sapiens) (UniProt P17676). Put plainly: ATG_C_EBP_CIS: Attagene CIS-FACTORIAL HepG2 Assay for human CCAAT/Enhancer Binding Protein (C/EBP) beta (AID 2282927). Conditions: HepG2 Attagene cis-factorial transcription factor reporter; actives raise or lower the signal. The procedure, abridged:
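Following a 24 h incubation with test chemical, transfected HepG2 cells yielded RNA whose reporter transcripts were quantified by RT-PCR and fluorescent capillary electrophoresis, with DMSO serving as baseline for bidirectional fitting.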

Assay [3] is described as follows: ATG_CMV_CIS: Attagene CIS-FACTORIAL HepG2 Assay for human CMV (Internal Marker) (AID 2282928).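 Note: endpoint acts as a background internal control marker rather than a target.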 To be noted: HepG2 CMV promoter reporter, transcription factor profiling; actives raise or lower the signal. The procedure, abridged:
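Fluorescence intensity of RT-PCR-derived reporter fragments, resolved by capillary electrophoresis, gives the signal. HepG2 liver cells bearing transfected cis-element reporters were treated 24 h; activity in either direction was fit relative to DMSO-treated controls.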

A short description of assay [4]: ATG_DR4_LXR_CIS: Attagene CIS-FACTORIAL HepG2 Assay for human Liver X Receptor (LXR), DR4 submotif (AID 2282929). Conditions: HepG2 Attagene DR4 cis-reporter, mRNA transcription; actives raise or lower the signal. In outline: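 HepG2 cells were transiently transfected with multiple cis-regulated reporter units and dosed for 24 hours. The DR4 reporter mRNA was quantified by RT-PCR, 6-FAM labelling and capillary electrophoresis. Bidirectional fits used DMSO as baseline.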

Assay [5] has as its target Aryl hydrocarbon receptor (Homo sapiens) (UniProt P35869). Put plainly: ATG_Ahr_CIS: Attagene CIS-FACTORIAL HepG2 Assay for human Aryl Hydrocarbon Receptor (Ahr) (AID 2282930). To be noted: HepG2 AhR cis-factorial reporter transcription; actives raise or lower the signal. In outline:
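Values derive from bidirectional fitting against DMSO negative control. Underlying signal: cis-element reporter mRNA in transiently transfected HepG2, harvested 24 h post-dose and measured by RT-PCR plus capillary electrophoresis.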

A short description of assay [6]: ATG_AP_1_CIS: Attagene CIS-FACTORIAL HepG2 Assay for human Activator Protein 1 (AP-1) (AID 2282931). To be noted: HepG2 Attagene cis-factorial AP-1 reporter mRNA; actives raise or lower the signal. In outline: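 HepG2 cells transiently transfected with cis-element-driven reporter transcription units, dosed for 24 hours. Reporter mRNA measured by RT-PCR, 6-FAM labelling, HpaI digestion and capillary electrophoresis. Bidirectional fitting against DMSO baseline.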

A short description of assay [7]: ATG_AP_2_CIS: Attagene CIS-FACTORIAL HepG2 Assay for human Activator Protein 2 (AP-2) (AID 2282932). To be noted: HepG2 AP-2 cis-reporter, Attagene transcription factor profiling; actives raise or lower the signal. In outline:
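Assay in transfected HepG2 with promoter-regulated reporters, 24 h incubation after dosing. Signal is reporter mRNA fluorescence (RT-PCR, capillary electrophoresis), analysed for both increases and decreases relative to DMSO controls.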

Assay [8] can be described thus: ATG_BRE_CIS: Attagene CIS-FACTORIAL HepG2 Assay for human Bone Morphogenetic Protein (BMP) Response Element (BRE) (AID 2282933). Conditions: HepG2 BMP response element reporter, Attagene transcription factor profiling; actives raise or lower the signal. The procedure, abridged: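 Multiplexed cis-reporter assay, HepG2, 24 h exposure. mRNA from reporter units quantified via RT-PCR/CE; DMSO baseline; bidirectional curve fit.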

In assay [9] the target is Retinoic acid receptor alpha (Homo sapiens) (UniProt P10276). Put plainly: ATG_DR5_RAR_CIS: Attagene CIS-FACTORIAL HepG2 Assay for human Retinoic Acid Receptor Alpha (RARE), DR5 submotif (AID 2282934).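 For AC50: reporter responds to endogenous RAR alpha beta and gamma in HepG2 not RARA alone.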 Conditions: HepG2 Attagene cis-factorial RARE DR5 reporter, mRNA; actives raise or lower the signal. The procedure, abridged:
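Endpoint fitted in both directions relative to DMSO as negative control. It reflects DR5 cis-element reporter mRNA induction in transiently transfected HepG2 cells, measured 24 h after dosing through RT-PCR and fluorescent capillary electrophoresis.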

The nature of assay [10]: ATG_E_Box_CIS: Attagene CIS-FACTORIAL HepG2 Assay for human Enhancer Box (E-box) (AID 2282936). Conditions: HepG2 E-box cis-reporter transcription, actives raise or lower the signal. In outline:
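Measured 24 h post-dosing in HepG2 cells transfected with multiple cis-regulated reporter units, signal being reporter mRNA induction detected by fluorescent RT-PCR with capillary electrophoresis; gain or loss fitted against DMSO.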

Assay [11] is described as follows: ATG_M_61_CIS: Attagene CIS-FACTORIAL HepG2 Assay for M61 Transcription Factor (Internal Marker) (AID 2282937). To be noted: HepG2 Attagene CIS-FACTORIAL M61 internal marker reporter; actives raise or lower the signal. In outline: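 HepG2 cells transiently transfected with multiplexed cis-promoter reporter units reporting endogenous transcription factor activity, measured 24 h after dosing. Reporter mRNA quantified by RT-PCR and capillary electrophoresis; bidirectional fit against DMSO baseline.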

Assay [12] is described as follows: ATG_EGR_CIS: Attagene CIS-FACTORIAL HepG2 Assay for human Early Growth Response 1 (EGR1) (AID 2282938). To be noted: HepG2 Attagene CIS-FACTORIAL EGR reporter mRNA; actives raise or lower the signal. The procedure, abridged: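 HepG2 cells transiently transfected with cis-element-driven multiplexed reporter units, dosed for 24 h. EGR1-element reporter mRNA quantified by RT-PCR, 6-FAM labelling, HpaI digestion and capillary electrophoresis; bidirectional fit versus DMSO.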

The nature of assay [13]: ATG_M_19_CIS: Attagene CIS-FACTORIAL HepG2 Assay for M19 Transcription Factor (Internal Marker) (AID 2282939). To be noted: HepG2 Attagene CIS-FACTORIAL M19 internal marker reporter; actives raise or lower the signal. In outline: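 Signals come from fluorescence of labelled reporter-specific PCR fragments resolved by capillary electrophoresis, following 24 h treatment of HepG2 cells transfected with cis-promoter reporter units; activity was fitted in both directions relative to DMSO.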

Assay [14] is described as follows: ATG_ERE_CIS: Attagene CIS-FACTORIAL HepG2 Assay for Estrogen Response Element (ERE) (AID 2282940). To be noted: HepG2 ERE cis-reporter, Attagene RNA transcript; actives raise or lower the signal. In outline:
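Fluorescence of capillary-separated, FAM-labelled reporter cDNA fragments indicates reporter mRNA levels in HepG2 cells exposed to chemicals for 24 h. Transient transfection with cis-regulated units; data fitted in both directions against DMSO.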

Assay [15] can be described thus: ATG_Ets_CIS: Attagene CIS-FACTORIAL HepG2 Assay for human Erythroblast Transformation Specific (ETS) (AID 2282941). Conditions: HepG2 ETS cis-reporter transcription, actives raise or lower the signal. In outline:
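Multiplexed reporter transcript profiling: HepG2, 24 h treatment, total RNA to cDNA, PCR, 6-FAM labelling, HpaI cut, capillary electrophoresis. Gain- or loss-of-signal fitted against DMSO.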

The target of assay [16] is Hepatocyte nuclear factor 3-beta (Homo sapiens) (UniProt Q9Y261). Put plainly: ATG_FoxA2_CIS: Attagene CIS-FACTORIAL HepG2 Assay for human Forkhead box A2 (FOXA2) (AID 2282942). To be noted: HepG2 cis-reporter transcription factor activity, 24 h; actives raise or lower the signal. In outline:
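HepG2 transiently transfected with a multiplexed cis-promoter reporter library read endogenous FOXA2 activity. After 24 h compound exposure, reporter mRNA was quantified by RT-PCR, HpaI digestion and capillary electrophoresis. Bidirectional fit against DMSO.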

The nature of assay [17]: ATG_FoxO_CIS: Attagene CIS-FACTORIAL HepG2 Assay for human Forkhead box O (FoxO) (AID 2282943). To be noted: HepG2 Attagene cis-reporter, FoxO element, mRNA; actives raise or lower the signal. The procedure, abridged: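 Values reflect reporter mRNA induction or loss in HepG2 cells 24 h post-dosing, fitted bidirectionally with DMSO as negative control and baseline. Detection used RT-PCR and fluorescence capillary electrophoresis.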

A short description of assay [18]: ATG_GATA_CIS: Attagene CIS-FACTORIAL HepG2 Assay for human GATA Binding Protein (AID 2282944). To be noted: HepG2 GATA cis-element reporter, Attagene multiplex mRNA; actives raise or lower the signal. The procedure, abridged: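 After transfecting HepG2 cells with multiple cis-regulated reporter units, chemicals are dosed for 24 h; isolated RNA undergoes RT-PCR and fluorescent labeling before capillary electrophoresis, with activity expressed against DMSO.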

Assay [19] is described as follows: ATG_GLI_CIS: Attagene CIS-FACTORIAL HepG2 Assay for human Zinc Finger Protein GLI1 (AID 2282945). To be noted: HepG2, Attagene cis-factorial reporter mRNA, GLI element; actives raise or lower the signal. In outline:
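HepG2 cells transiently transfected with cis-promoter multiplexed reporter units report endogenous transcription factor activity. After 24 h chemical exposure, reporter mRNA was quantified by RT-PCR, 6-FAM labelling, HpaI digestion and capillary electrophoresis, with bidirectional fitting against DMSO.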

Assay [20] has as its target Transcription factor E2F1 (Homo sapiens) (UniProt Q01094). Put plainly: ATG_E2F_CIS: Attagene CIS-FACTORIAL HepG2 Assay for human E2F Transcription Factor 1 (AID 2282935). To be noted: HepG2 Attagene cis-reporter, E2F reporter RNA transcripts; actives raise or lower the signal. The procedure, abridged:
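In this cis-factorial format, endogenous factor activity drives transfected reporters in HepG2; transcripts collected at 24 h are quantified by fluorescence after RT-PCR and capillary separation.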

Retinoic acid receptor alpha (Homo sapiens), sequence (P10276 whole entry, looked up): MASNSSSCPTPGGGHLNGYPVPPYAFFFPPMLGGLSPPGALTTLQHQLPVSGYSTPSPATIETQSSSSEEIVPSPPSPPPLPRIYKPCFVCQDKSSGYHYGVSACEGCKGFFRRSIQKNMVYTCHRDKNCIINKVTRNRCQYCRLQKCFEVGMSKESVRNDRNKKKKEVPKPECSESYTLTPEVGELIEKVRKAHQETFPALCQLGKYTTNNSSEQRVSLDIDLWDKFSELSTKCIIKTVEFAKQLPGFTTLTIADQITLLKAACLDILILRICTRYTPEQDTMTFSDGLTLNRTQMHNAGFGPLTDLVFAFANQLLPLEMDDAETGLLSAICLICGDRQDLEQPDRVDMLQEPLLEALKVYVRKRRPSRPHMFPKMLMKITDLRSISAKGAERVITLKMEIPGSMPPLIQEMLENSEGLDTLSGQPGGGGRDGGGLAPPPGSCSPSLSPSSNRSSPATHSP
Transcription factor E2F1 (Homo sapiens), sequence (Q01094 whole entry, looked up): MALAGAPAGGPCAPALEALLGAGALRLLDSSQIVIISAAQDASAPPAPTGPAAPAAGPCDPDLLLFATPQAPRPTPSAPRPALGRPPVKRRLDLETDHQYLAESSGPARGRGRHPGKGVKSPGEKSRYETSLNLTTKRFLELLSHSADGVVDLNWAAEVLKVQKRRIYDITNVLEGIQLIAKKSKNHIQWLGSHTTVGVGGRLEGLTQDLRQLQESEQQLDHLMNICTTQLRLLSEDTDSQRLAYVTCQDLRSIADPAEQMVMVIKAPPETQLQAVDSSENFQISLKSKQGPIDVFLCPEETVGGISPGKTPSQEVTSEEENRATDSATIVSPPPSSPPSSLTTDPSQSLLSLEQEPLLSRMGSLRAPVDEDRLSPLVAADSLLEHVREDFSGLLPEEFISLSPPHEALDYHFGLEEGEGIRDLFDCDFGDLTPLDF
Aryl hydrocarbon receptor (Homo sapiens), sequence (P35869 whole entry, looked up): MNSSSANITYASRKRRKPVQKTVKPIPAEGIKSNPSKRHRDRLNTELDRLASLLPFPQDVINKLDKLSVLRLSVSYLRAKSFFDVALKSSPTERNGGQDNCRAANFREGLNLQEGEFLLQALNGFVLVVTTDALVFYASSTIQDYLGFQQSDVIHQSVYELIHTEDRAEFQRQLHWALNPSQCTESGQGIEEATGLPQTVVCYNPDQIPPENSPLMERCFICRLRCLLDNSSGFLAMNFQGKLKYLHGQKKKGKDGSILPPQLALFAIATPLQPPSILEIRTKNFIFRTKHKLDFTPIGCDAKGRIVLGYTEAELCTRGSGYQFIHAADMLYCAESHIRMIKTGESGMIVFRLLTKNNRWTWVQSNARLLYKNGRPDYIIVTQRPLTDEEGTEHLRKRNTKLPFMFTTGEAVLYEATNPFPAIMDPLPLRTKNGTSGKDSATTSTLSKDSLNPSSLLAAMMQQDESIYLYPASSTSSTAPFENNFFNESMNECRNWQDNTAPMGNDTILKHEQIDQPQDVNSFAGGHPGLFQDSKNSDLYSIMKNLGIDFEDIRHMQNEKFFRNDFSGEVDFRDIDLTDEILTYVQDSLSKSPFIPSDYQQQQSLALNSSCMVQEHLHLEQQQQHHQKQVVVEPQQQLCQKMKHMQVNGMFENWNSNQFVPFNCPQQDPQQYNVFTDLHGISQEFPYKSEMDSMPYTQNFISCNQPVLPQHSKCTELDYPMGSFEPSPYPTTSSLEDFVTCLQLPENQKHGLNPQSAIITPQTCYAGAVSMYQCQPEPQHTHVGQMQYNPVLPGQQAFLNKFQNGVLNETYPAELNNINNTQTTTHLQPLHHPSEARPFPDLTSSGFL
CCAAT/enhancer-binding protein beta (Homo sapiens), sequence (P17676 whole entry, looked up): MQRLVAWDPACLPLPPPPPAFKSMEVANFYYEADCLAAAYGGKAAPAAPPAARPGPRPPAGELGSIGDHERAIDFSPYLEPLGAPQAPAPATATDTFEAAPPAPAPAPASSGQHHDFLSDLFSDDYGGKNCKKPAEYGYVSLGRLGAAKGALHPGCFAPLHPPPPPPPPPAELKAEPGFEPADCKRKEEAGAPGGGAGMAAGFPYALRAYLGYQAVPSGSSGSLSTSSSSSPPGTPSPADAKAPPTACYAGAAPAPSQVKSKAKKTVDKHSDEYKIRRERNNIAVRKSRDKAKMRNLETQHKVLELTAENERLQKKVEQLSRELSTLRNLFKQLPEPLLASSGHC
Hepatocyte nuclear factor 3-beta (Homo sapiens), sequence (Q9Y261 whole entry, looked up): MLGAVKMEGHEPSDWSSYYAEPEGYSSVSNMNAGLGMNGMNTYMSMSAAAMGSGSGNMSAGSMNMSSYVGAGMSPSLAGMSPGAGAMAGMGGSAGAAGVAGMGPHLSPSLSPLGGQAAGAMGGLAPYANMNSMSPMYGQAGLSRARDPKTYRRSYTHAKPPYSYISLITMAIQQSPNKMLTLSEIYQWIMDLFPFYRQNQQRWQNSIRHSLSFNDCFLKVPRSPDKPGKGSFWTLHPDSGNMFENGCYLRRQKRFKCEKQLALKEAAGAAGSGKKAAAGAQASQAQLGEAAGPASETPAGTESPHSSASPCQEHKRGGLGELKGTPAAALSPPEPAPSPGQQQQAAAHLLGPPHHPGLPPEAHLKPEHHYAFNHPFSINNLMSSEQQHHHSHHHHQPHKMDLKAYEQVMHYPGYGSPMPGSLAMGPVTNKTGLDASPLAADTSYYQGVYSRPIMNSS

Take `CCCCCc1ccc(N)cc1`: the molecule was called inactive in assay [1], in assay [2], in assay [3], in [4], in assay [5] and in [6]. Also, the molecule was classed as inactive in assay [7], in assay [8], in assay [9], in [10], in assay [11] and in [12]. In addition, the molecule was classed as inactive in assay [13], in assay [15], in [16], in [17], in [18] and in assay [19]. Also, the AC50 in [5] is 65.5 µM (active); in assay [6] it was 25.9 µM (active); in [10] it was 5.55 µM (active) and 4.89 µM (active); in assay [14], 15.1 µM (active) [middle of 4 runs].
As to `CO[C@H]1/C=C/O[C@@]2(C)Oc3c(C)c(O)c4c(O)c(c(/C=N/N5CCN(C)CC5)c(O)c4c3C2=O)NC(=O)/C(C)=C\C=C\[C@H](C)[C@H](O)[C@@H](C)[C@@H](O)[C@@H](C)[C@H](OC(C)=O)[C@@H]1C`, the call in assay [1], in assay [2], in [3], in assay [4], in assay [5] and in assay [6] was inactive. Moreover, the molecule was called inactive in [7], in assay [8], in [9], in [10], in assay [11] and in assay [13]. Further, the outcome in assay [15], in assay [16], in assay [17], in [18] and in assay [19] was inactive. The AC50 in assay [5] was 37.4 µM (active).
On to `CCCCCCCCN(C)CCCCCCCC`, for which the result in assay [1], in assay [2], in assay [3], in assay [4], in [5] and in assay [6] was inactive. The molecule was classed as inactive in [7], in assay [8], in assay [9], in assay [20], in assay [10] and in assay [11]. Besides, the result in assay [13], in [15], in assay [16], in assay [17], in [18] and in assay [19] was inactive. The AC50 in assay [14] was 30.2 µM (active).
`CCN(Cc1cccc(S(=O)(=O)O)c1)c1ccc(C(=C2C=CC(=[N+](CC)Cc3cccc(S(=O)(=O)O)c3)C=C2)c2ccccc2S(=O)(=O)[O-])cc1`: the molecule was classed as inactive in assay [1], in assay [2], in assay [3], in [4], in assay [5] and in assay [6]. In addition, the molecule was classed as inactive in [7], in assay [8], in assay [9], in [20], in assay [10] and in assay [11]. In addition, the outcome in [12], in [13], in assay [14], in [15], in assay [16] and in assay [17] was inactive. Also, the result in assay [18] and in [19] was inactive.
As for `CC1(C)NC(=O)N(c2ccc([N+](=O)[O-])c(C(F)(F)F)c2)C1=O`, the AC50 in assay [1] was 0.00911 µM (active); in assay [6], 39.2 µM (active); in assay [9] it was 0.083 µM (active). Also, the result in assay [1], in [2], in assay [3], in assay [4], in assay [5] and in assay [6] was inactive. For the same molecule, the outcome in assay [7], in [8], in assay [9], in assay [20], in assay [10] and in [11] was inactive. For the same molecule, the call in assay [12], in [13], in assay [15], in assay [16], in assay [17] and in assay [18] was inactive. Besides, the outcome in [19] was inactive.
